Reference: PubChem BioAssay (Tox21)
Several values for one entry are separate records, joined by “and”; a condition that tells them apart may be missing. Identical values can stand only once. Inconclusive results are not listed. A call without a number means that no potency is given here. Some compounds were tested as several samples or in several runs, with calls that do not always agree. Activity calls are given as the source filed them. Unless noted, the call rests on the fitted dose curve; in most records, active means well fitted curve in the direction sought with a large enough effect in the repeat runs; inconclusive means weak or mixed curves; inactive means no such curve, though single readings can be large; an effect the other way counts as inactive or inconclusive. Positions of bridges follow the written chain, without caps; N, C: chain ends. Non-standard residues stand in square brackets, D forms with d. Residues, ends and D or L forms follow the SMILES beside them. *: point of attachment. X1 = CC[C@@H](C)[C@@H](N)C1=N[C@H](C(=O)*)CS1; d(aIle) = CC[C@H](C)[C@@H](N)C(=O)O; dOrn = NCCC[C@@H](N)C(=O)O

Columns and labels:
[1] = qHTS assay to identify small molecule antagonists of the thyroid receptor (TR) signaling pathway - cell viability counter screen (AID 743064); further: nearly all actives have a fitted effect of over 50% in size; further: potency means the concentration at half of the fitted maximal effect
How it was run: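 Compounds were tested on GH3.TRE-Luc cells in the presence of T3 at 1 nM final. Following 23.5 h at 37 °C, cell viability was quantified by CellTiter-Fluor.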

[2] = qHTS assay to identify small molecule antagonists of the thyroid receptor (TR) signaling pathway (AID 743065); further: nearly all actives have a fitted effect of over 55% in size; further: potency means the concentration at half of the fitted maximal effect
How it was run: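 GH3.TRE-Luc rat pituitary cells (two TREs driving luciferase) were dosed with compound, then stimulated with 1 nM T3 (final) for 23.5 h at 37 C. ONE-Glo luminescence was the read-out, with CellTiter-Fluor fluorescence as the cytotoxicity counter-screen.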

[3] = tested on: thyroid hormone receptor (rat, GH3 cells); test: qHTS assay to identify small molecule agonists of the thyroid receptor (TR) signaling pathway (AID 743066; calls by dose curve)
[4] = target: Estrogen receptor (Homo sapiens) (UniProt P03372); test: qHTS assay to identify small molecule antagonists of the estrogen receptor alpha (ER-alpha) signaling pathway (AID 743069; active means well fitted curve in the direction sought with a large enough effect in the signal ratio in the repeat runs, not every such curve was filed as active; the % refers to the signal ratio)
Chain of Estrogen receptor (Homo sapiens) (P03372 whole entry, looked up): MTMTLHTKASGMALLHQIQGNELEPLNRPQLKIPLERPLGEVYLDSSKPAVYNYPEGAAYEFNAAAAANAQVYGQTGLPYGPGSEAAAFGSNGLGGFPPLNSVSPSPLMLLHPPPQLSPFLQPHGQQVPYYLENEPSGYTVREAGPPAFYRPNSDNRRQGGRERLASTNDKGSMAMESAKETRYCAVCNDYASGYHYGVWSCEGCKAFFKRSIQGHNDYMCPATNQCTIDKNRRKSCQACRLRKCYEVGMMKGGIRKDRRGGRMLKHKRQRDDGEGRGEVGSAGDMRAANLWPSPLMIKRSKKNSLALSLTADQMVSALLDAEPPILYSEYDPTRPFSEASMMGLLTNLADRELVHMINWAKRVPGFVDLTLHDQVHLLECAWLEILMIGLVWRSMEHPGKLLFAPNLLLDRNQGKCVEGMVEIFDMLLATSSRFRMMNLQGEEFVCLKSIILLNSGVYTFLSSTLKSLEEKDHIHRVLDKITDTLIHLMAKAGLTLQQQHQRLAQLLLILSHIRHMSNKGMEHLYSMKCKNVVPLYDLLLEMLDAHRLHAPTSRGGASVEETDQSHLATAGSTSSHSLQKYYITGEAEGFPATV
How it was run: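 Reporter cells (ER-alpha-bla, HEK293 background) are conditioned overnight in stripped-serum medium (2% charcoal-stripped FBS). Compound and 17beta-estradiol exposure runs 18 hr at 37C, 5% CO2.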

[5] = qHTS assay to identify small molecule antagonists of the estrogen receptor alpha (ER-alpha) signaling pathway - cell viability counter screen (AID 743074; calls by dose curve;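 further: HEK293 cells carrying ER-alpha-UAS-bla reporter stimulated with 17beta-estradiol; nearly all actives have a fitted effect of over 45% in size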)
[6] = target: Estrogen receptor (Homo sapiens) (UniProt P03372); test: qHTS assay to identify small molecule agonists of the estrogen receptor alpha (ER-alpha) signaling pathway (AID 743075; calls by dose curve;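 further: HEK293 GripTite cells with ER-alpha and UAS-driven beta-lactamase reporter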)
[7] = target: Estrogen receptor (Homo sapiens) (UniProt P03372); test: qHTS assay to identify small molecule agonists of the estrogen receptor alpha (ER-alpha) signaling pathway using the BG1 cell line (AID 743079); further: nearly all actives have a fitted effect of over 20% in size; further: potency means the concentration at half of the fitted maximal effect
[8] = qHTS assay to identify small molecule antagonists of the estrogen receptor alpha (ER-alpha) signaling pathway using the BG1 cell line (AID 743080; calls by dose curve;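 further: BG1 cells stimulated with 17beta-estradiol alongside compound; nearly all actives have a fitted effect of over 25% in size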; further: potency means the concentration at half of the fitted maximal effect)
How it was run: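 Luminescence from a 4×ERE-luciferase reporter in BG1-Luc-4E2 cells served as read-out. Cells, pre-cultured 5 days in stripped-serum phenol-red-free medium, were exposed to compound with 17beta-estradiol co-stimulation for 21.5 h at 37 C.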

[9] = qHTS assay to identify small molecule antagonists of the estrogen receptor alpha (ER-alpha) signaling pathway using the BG1 cell line - cell viability counter screen (AID 743081);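 further: compound given together with 17beta-estradiol as the ER stimulus; series mostly up to about 70 µM; nearly all actives have a fitted effect of over 45% in size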
Aromatase (Homo sapiens) = Aromatase (Homo sapiens) (UniProt P11511); test: qHTS assay to identify aromatase inhibitors (AID 743083); further: series mostly up to about 70 µM; nearly all actives have a fitted effect of over 55% in size
Chain of Aromatase (Homo sapiens) (P11511 whole entry, looked up): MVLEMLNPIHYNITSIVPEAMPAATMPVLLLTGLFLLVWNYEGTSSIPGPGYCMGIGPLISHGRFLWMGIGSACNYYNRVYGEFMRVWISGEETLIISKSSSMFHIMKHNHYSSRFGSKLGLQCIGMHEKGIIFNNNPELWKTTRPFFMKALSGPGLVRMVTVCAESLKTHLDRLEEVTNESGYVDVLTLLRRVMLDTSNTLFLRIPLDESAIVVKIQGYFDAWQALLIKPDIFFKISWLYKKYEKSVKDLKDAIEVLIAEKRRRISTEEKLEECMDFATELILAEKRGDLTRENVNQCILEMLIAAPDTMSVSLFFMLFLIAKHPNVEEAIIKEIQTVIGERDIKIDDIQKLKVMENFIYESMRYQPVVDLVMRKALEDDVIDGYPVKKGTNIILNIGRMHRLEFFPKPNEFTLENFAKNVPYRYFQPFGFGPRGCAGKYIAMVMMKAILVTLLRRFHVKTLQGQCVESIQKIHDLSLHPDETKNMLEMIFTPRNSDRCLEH

[10] = qHTS assay to identify aromatase inhibitors - cell viability counter screen (AID 743084);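 further: cells stimulated with testosterone during compound exposure; nearly all actives have a fitted effect of over 55% in size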
[11] = target: Aryl hydrocarbon receptor (Homo sapiens) (UniProt P35869); test: qHTS assay to identify small molecule that activate the aryl hydrocarbon receptor (AhR) signaling pathway (AID 743085); further: nearly all actives have a fitted effect of over 15% in size; further: potency means the concentration at half of the fitted maximal effect;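 on activation: HG2L7.5c1 human HepG2 liver cells with stably integrated DRE-driven firefly reporter; series mostly up to about 70 µM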
Chain of Aryl hydrocarbon receptor (Homo sapiens) (P35869 whole entry, looked up): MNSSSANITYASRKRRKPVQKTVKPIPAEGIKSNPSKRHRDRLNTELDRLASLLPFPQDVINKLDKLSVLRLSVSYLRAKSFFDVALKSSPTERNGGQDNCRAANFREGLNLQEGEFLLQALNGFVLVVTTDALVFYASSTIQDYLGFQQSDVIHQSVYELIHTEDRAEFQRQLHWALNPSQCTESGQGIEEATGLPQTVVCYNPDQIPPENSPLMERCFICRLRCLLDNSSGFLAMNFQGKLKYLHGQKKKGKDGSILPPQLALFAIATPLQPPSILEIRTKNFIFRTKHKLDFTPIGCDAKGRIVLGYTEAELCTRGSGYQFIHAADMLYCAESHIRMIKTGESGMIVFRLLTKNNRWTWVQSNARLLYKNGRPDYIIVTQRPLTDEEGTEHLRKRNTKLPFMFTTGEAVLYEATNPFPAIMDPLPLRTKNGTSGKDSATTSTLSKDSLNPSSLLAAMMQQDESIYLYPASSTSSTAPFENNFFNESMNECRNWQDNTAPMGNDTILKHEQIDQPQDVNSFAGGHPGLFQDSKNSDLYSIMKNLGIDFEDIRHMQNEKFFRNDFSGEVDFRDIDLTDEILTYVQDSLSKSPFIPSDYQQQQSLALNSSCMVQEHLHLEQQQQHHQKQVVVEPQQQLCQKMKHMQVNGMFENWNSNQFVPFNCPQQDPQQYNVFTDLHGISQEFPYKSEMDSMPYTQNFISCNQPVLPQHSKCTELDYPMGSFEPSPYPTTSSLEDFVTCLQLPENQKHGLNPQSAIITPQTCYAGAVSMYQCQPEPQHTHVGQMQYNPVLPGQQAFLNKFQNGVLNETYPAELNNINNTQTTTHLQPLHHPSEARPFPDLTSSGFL
How it was run: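 24 h compound exposure, 37C, HepG2-derived HG2L7.5c1 cells with DRE-responsive luciferase. Readouts: fluorescence viability, then luminescence at room temperature after 30 min.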

[12] = qHTS assay to identify small molecule that activate the aryl hydrocarbon receptor (AhR) signaling pathway - cell viability counter screen (AID 743086);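 further: HepG2 liver cells carrying the AhR DRE luciferase reporter; series mostly up to about 70 µM; nearly all actives have a fitted effect of over 45% in size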
How it was run: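 HepG2-AhR-luc (HG2L7.5c1) cells, 4000/well, treated 24 h at 37 C with compound; viability measured as CellTiter-Fluor fluorescence after 30 min in the same wells as the luciferase read.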

[13] = target: Peroxisome proliferator-activated receptor gamma (Homo sapiens) (UniProt P37231); test: qHTS assay to identify small molecule agonists of the peroxisome proliferator-activated receptor gamma (PPARg) signaling pathway (AID 743094; active means well fitted activation curve with a large enough effect in the signal ratio in the repeat runs, not every such curve was filed as active; the % refers to the signal ratio)
Chain of Peroxisome proliferator-activated receptor gamma (Homo sapiens) (P37231 whole entry, looked up): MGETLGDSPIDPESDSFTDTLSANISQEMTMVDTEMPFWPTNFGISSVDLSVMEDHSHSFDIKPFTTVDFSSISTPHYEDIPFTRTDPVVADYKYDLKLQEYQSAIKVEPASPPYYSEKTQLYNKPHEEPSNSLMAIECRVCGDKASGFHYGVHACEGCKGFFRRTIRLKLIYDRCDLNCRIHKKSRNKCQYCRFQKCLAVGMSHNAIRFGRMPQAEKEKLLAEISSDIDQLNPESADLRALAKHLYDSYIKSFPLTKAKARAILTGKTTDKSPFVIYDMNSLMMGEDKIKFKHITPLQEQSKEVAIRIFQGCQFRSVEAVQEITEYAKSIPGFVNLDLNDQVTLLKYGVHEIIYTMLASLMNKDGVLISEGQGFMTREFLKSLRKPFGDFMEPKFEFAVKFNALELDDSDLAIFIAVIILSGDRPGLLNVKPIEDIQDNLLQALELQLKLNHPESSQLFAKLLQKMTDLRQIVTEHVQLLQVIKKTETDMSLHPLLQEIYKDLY
How it was run: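 Quantitative HTS agonist mode: stable HEK293H line with UAS-beta-lactamase reporter under PPARg control, 17 h compound exposure at 37C, fluorescence after 1 h FRET substrate loading at room temperature.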

Structure (SMILES)	Potency [1]	Potency [2]	Potency [3]	Potency [4]	Potency [5]	Potency [6]	Potency [7]	Potency [8]	Potency [9]	Potency (Aromatase (Homo sapiens))	Potency [10]	Potency [11]	Potency [12]	Potency [13]
CO/N=C(\C(=O)N[C@@H]1C(=O)N2C(C(=O)[O-])=C(C[n+]3cccc4c3CCC4)CS[C@H]12)c1csc(N)n1	inactive	inactive	inactive	inactive	inactive	inactive	inactive	inactive	inactive	inactive	inactive	inactive	inactive	
CCc1ncnc2cc(OC)c(OC)cc12	inactive	inactive	inactive	inactive	inactive	inactive	inactive	inactive	inactive	inactive	inactive	inactive	inactive	
Nc1c(CC(=O)O)cccc1C(=O)c1ccccc1	inactive	inactive	inactive	inactive	inactive	inactive	inactive and 10.6 µM (active)	inactive	inactive	inactive	inactive	inactive	inactive	
O=C(O)c1ccc(NC2OC[C@@H](O)[C@H](O)[C@H]2O)cc1 (stereo not given in full)	inactive	inactive	inactive	inactive	inactive	inactive	inactive	inactive	inactive	inactive	inactive	inactive	inactive	inactive
CCOC(=O)Cc1ccc(-c2ccccc2)cc1	inactive	inactive	inactive	inactive	inactive	inactive	inactive	inactive	inactive	inactive	inactive	inactive	inactive	
CC1=C(/C=C/C(C)=C/C=C/C(C)=C/C=C/C=C(C)/C=C/C=C(C)/C=C/C2=C(C)CCCC2(C)C)C(C)(C)CCC1	inactive	inactive	inactive	inactive	inactive	inactive	inactive	inactive	inactive	inactive	inactive	inactive	inactive	inactive
C=CC(N)CCC(=O)O (stereo not given)	inactive	inactive	inactive	inactive	inactive	inactive	inactive	inactive	inactive	inactive	inactive	inactive	inactive	inactive
Cc1c(O)c(=O)ccn1C	inactive	inactive	inactive	inactive	inactive	inactive	inactive	inactive	inactive	inactive	inactive	inactive	inactive	inactive
C=C1[C@@H]2CC[C@@H](C2)C1(C)C	inactive	inactive	inactive	inactive	inactive	inactive	29.8 µM (active)	inactive	inactive	inactive	inactive	inactive	inactive	inactive
CCCCCCCCCCCCCCCC(=O)OC[C@H](COP(=O)([O-])OCC[N+](C)(C)C)OC(=O)CCCCCCCCCCCCCCC	inactive	inactive	inactive	inactive	inactive	inactive	inactive	inactive	inactive	inactive	inactive		inactive	inactive
C[C@H](Cc1ccc(O)c(O)c1)[C@@H](C)Cc1ccc(O)c(O)c1	9.44 µM (active)	8.41 µM (active)	inactive	inactive	inactive	inactive	inactive	inactive	inactive	inactive	inactive		inactive	inactive
O=C(O)COc1ccc(C(=O)c2cccs2)c(Cl)c1Cl	inactive	inactive	inactive	inactive	inactive	inactive	inactive	inactive	inactive	inactive	inactive	inactive	inactive	inactive
CC[C@H]1OC(=O)C[C@@H](O)[C@H](C)[C@@H](O[C@@H]2O[C@H](C)[C@@H](O)[C@H](N(C)C)[C@H]2O)[C@@H](CCN2C[C@H](C)C[C@H](C)C2)C[C@@H](C)C(=O)/C=C/C(C)=C/[C@@H]1CO[C@@H]1O[C@H](C)[C@@H](O)[C@@H](OC)[C@H]1OC	inactive	inactive	inactive	inactive	inactive	inactive	inactive	inactive	inactive	inactive	inactive	inactive	inactive	inactive
c1ccc2c(c1)OCC(CN1CCCCC1)O2 (stereo not given)	inactive	inactive	inactive	inactive	inactive	inactive	inactive	inactive	inactive	inactive	inactive		inactive	inactive
O=C(O)Cc1nn(Cc2ccc(Br)cc2F)c(=O)c2ccccc12	inactive	inactive	inactive	inactive	inactive	inactive	inactive	inactive	inactive	inactive	inactive	inactive	inactive	inactive
CC(C)=CCC/C(C)=C/CC/C(C)=C/CC/C(C)=C/CC1=C(C)C(=O)c2ccccc2C1=O	inactive	inactive	inactive	inactive	inactive	inactive	inactive	inactive and 9.44 µM (active)	inactive	inactive	inactive	10.6 µM (active)	inactive	inactive

Structure (SMILES)	Potency [1]	Potency [2]	Potency [3]	Potency [4]	Potency [5]	Potency [6]	Potency [7]	Potency [8]	Potency [9]	Potency (Aromatase (Homo sapiens))	Potency [10]	Potency [11]	Potency [12]	Potency [13]
CS(=O)(=O)c1ccc([C@@H](O)[C@@H](COC(=O)CN)NC(=O)C(Cl)Cl)cc1	inactive	inactive	inactive	inactive	inactive	inactive	inactive	inactive	inactive	inactive	inactive	inactive	inactive	inactive
NCCO/C=C/[C@H](N)C(=O)O	inactive	inactive	inactive	inactive	inactive	inactive	26.6 µM (active)	inactive	inactive	inactive	inactive		inactive	inactive
O=C(Cn1cnnn1)N[C@@H]1C(=O)N2C(C(=O)O)=C(CSc3nncs3)CS[C@H]12	inactive	inactive	inactive	inactive	inactive	inactive	inactive	inactive	inactive	inactive	inactive	inactive	inactive	inactive
C=CC1=C(C(=O)O)N2C(=O)[C@@H](NC(=O)/C(=N/OCC(=O)O)c3csc(N)n3)[C@H]2SC1 (stereo in doubt)	inactive	inactive	inactive	inactive	inactive	inactive	inactive	inactive	inactive	inactive	inactive		inactive	inactive
C=C(Nc1ccc(OCC)cc1)Nc1ccc(OCC)cc1	inactive	inactive	inactive	inactive	inactive	inactive	inactive	inactive	inactive	inactive	inactive	inactive	inactive	inactive
C[N+]1(CCCCC[N+]2(C)CCCC2)CCCC1	inactive	inactive	inactive	inactive	inactive	inactive	inactive	inactive	inactive	inactive	inactive	inactive	inactive	inactive
O=C(O)COc1ccccc1/C=N/NC(=O)c1ccncc1	inactive	inactive	inactive	inactive	inactive	inactive	inactive	inactive	inactive	inactive	inactive		inactive	inactive
CC12CCC(C[N+](C)(CCC[N+](C)(C)C)C1)C2(C)C (stereo not given)	inactive	inactive	inactive	inactive	inactive	inactive	inactive	inactive	inactive	inactive	inactive		inactive	inactive
NC(=O)C1c2ccccc2CCc2ccccc21	inactive	inactive	inactive	inactive	inactive	inactive	inactive	inactive	inactive	inactive	inactive	inactive	inactive	inactive
CC(C)Cc1ccc([C@H](C)C(=O)O)cc1	inactive	inactive	inactive	inactive	inactive	inactive	inactive	inactive	inactive	inactive	inactive	inactive		inactive
CC[C@@H](C)[C@@H](N)C1=N[C@H](C(=O)N[C@@H](CC(C)C)C(=O)N[C@@H](CCC(=O)O)C(=O)N[C@@H](C(=O)N[C@@H]2CCCCNC(=O)[C@@H](CC(N)=O)NC(=O)[C@@H](CC(=O)O)NC(=O)[C@@H](Cc3cnc[nH]3)NC(=O)[C@@H](Cc3ccccc3)NC(=O)[C@@H]([C@H](C)CC)NC(=O)[C@@H](CCCN)NC2=O)[C@@H](C)CC)CS1 (X1-LE[d(aIle)][dK][dOrn][dI][dF][dH][dD][dN]; lactam 4-C)	inactive	inactive	inactive	inactive	inactive	inactive	4.03 µM (active) and inactive	inactive	inactive	inactive	inactive	inactive	inactive	inactive
Nc1nc(/C(=C/CC(=O)O)C(=O)N[C@@H]2C(=O)N3C(C(=O)O)=CCS[C@H]23)cs1	inactive	inactive	inactive	inactive	inactive	inactive	inactive	inactive	inactive	inactive	inactive		inactive	inactive
CN[C@@H]1[C@@H](O[C@H]2O[C@H](CO)[C@@H](N)[C@H](O)[C@H]2O)O[C@H]2C[C@@H](N)[C@@H](O[C@H]3[C@H](O)[C@@H](O)[C@H](N)C[C@@H]3N)O[C@@H]2[C@@H]1O	inactive	inactive	inactive	inactive	inactive	inactive	inactive	inactive	inactive	inactive	inactive	inactive	inactive	inactive
NCC(O)CC(=O)O (stereo not given)	inactive	inactive	inactive	inactive	inactive	inactive	16.8 µM (active)	inactive	inactive	inactive	inactive		inactive	inactive
CC[C@H]1OC(=O)C[C@@H](O)[C@H](C)[C@@H](O[C@@H]2O[C@H](C)[C@@H](O[C@H]3C[C@@](C)(O)[C@@H](O)[C@H](C)O3)[C@H](N(C)C)[C@H]2O)[C@@H](CC=O)C[C@@H](C)C(=O)/C=C/C(C)=C/[C@@H]1CO[C@@H]1O[C@H](C)[C@@H](O)[C@@H](OC)[C@H]1OC	inactive	inactive	inactive	inactive	inactive	inactive	inactive	16.8 µM (active) and inactive	inactive	inactive	inactive	inactive	inactive	inactive
